# Results from PubChem BioAssay (NCI).
# The panel holds about 79,000 compounds, 15% with a hit somewhere; the sample as a whole holds those more often. Unmarked numbers belong to inactive results. Active and inactive are the calls of the source. No stated cut-off is given here; in the data, active means growth inhibition above about 70%; inactive means the rest.
# Assays:
# [1] = NCI Yeast Anticancer Drug Screen. Data for the rad52 strain (AID 147);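 further: 0% = growth of vehicle-treated control cultures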; settings: S. cerevisiae rad52 mutant growth inhibition, active compounds read high
# Summary of the method: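 Growth of repair-deficient yeast cells was compared between compound-treated and vehicle-treated cultures to give percent inhibition.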
# [2] = NCI Yeast Anticancer Drug Screen. Data for the wt1 strain (AID 149);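 further: 0% = growth of vehicle-treated wt1 cultures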; settings: S. cerevisiae wt1 strain (SPY 50644) growth inhibition, active compounds read high
# Summary of the method: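 Readout: yeast growth inhibition, normalised to vehicle controls, in the wt1 strain exposed to test compounds.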
# [3] = NCI Yeast Anticancer Drug Screen. Data for the rad50EPP+ strain (AID 151);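 further: 0% = growth of vehicle-treated control cultures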; settings: S. cerevisiae rad50 mutant strain, active compounds read high
# Summary of the method: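 Measured: growth inhibition of rad50EPP+ yeast. Reference: vehicle-treated controls. Screen uses strains with defined genetic alterations in DNA damage repair or cell cycle control.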
# [4] = NCI Yeast Anticancer Drug Screen. Data for the mgt1 strain (AID 153); settings: S. cerevisiae mgt1 mutant growth inhibition, active compounds read high
# Summary of the method: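 Compounds were applied to mgt1 mutant yeast, and growth was then compared against vehicle-treated control cultures to give percent inhibition.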
# [5] = NCI Yeast Anticancer Drug Screen. Data for the rad50 strain (AID 155);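 further: 0% = growth of vehicle-only cultures of the same strain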; settings: S. cerevisiae rad50 strain growth inhibition, active compounds read high
# Summary of the method: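 Compounds were tested on a yeast strain with an engineered DNA damage repair alteration; the reported value is growth inhibition normalised to vehicle treatment.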
# [6] = NCI Yeast Anticancer Drug Screen. Data for the mec2-1 strain (AID 157); settings: S. cerevisiae mec2-1 strain, active compounds read high
# Summary of the method: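 Compounds were applied to mec2-1 yeast cells. Their growth was then compared with that of vehicle-treated cultures to give growth inhibition.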
# [7] = NCI Yeast Anticancer Drug Screen. Data for the rad14 strain (AID 159);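 further: 0% = growth of vehicle-treated control cultures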; settings: S. cerevisiae rad14 strain growth inhibition, active compounds read high
# Summary of the method: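 Compound-treated yeast with a defined DNA-repair lesion; growth inhibition normalised to vehicle-treated cultures.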
# [8] = NCI Yeast Anticancer Drug Screen. Data for the sgs1 mgt1 strain (AID 161);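 further: 0% = growth of cultures given vehicle only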; settings: S. cerevisiae sgs1 mgt1 strain, active compounds read high
# Summary of the method: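 Yeast cells carrying a defined DNA-repair defect were exposed to test compounds. Growth inhibition was measured relative to vehicle-treated controls.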
# [9] = NCI Yeast Anticancer Drug Screen. Data for the CLN2oe strain (AID 163);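 further: 0% = growth of vehicle-only control cultures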; settings: S. cerevisiae CLN2oe strain, active compounds read high
# Summary of the method: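 Cells of an engineered yeast line with disturbed cell-cycle regulation are treated with compound. Inhibition of growth is then calculated relative to the vehicle-treated reference.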
# [10] = NCI Yeast Anticancer Drug Screen. Data for the cln2 rad14 strain (AID 165);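 further: 0% = growth equal to vehicle treated cultures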; settings: S. cerevisiae cln2 rad14 strain, active compounds read high
# Summary of the method: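 Strain: cln2 rad14 yeast, altered in cell cycle control and DNA damage repair. Read-out: growth inhibition vs vehicle.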
# [11] = NCI Yeast Anticancer Drug Screen. Data for the bub3 strain (AID 167); settings: S. cerevisiae bub3 mutant strain, active compounds read high
# Summary of the method: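 Growth of a checkpoint-deficient yeast mutant is measured after compound exposure. Values represent inhibition relative to vehicle.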
# [12] = NCI Yeast Anticancer Drug Screen. Data for the wt2 strain (AID 169);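 further: 0% = growth of vehicle-treated yeast cultures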; settings: S. cerevisiae wt2 strain growth inhibition, active compounds read high
# Summary of the method: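 Growth of compound-treated yeast is measured and expressed as inhibition relative to vehicle-only controls.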
# [13] = NCI Yeast Anticancer Drug Screen. Data for the mlh1 strain (AID 171);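 further: 0% = growth of vehicle-treated control cultures of the same strain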; settings: S. cerevisiae mlh1 strain growth inhibition, active compounds read high
# Summary of the method: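 Test agents were incubated with yeast bearing a defined DNA damage repair or cell cycle control alteration; values are growth inhibition normalised to vehicle-treated cultures.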
# [14] = NCI Yeast Anticancer Drug Screen. Data for the sgs1 strain (AID 173);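 further: 0% = growth of vehicle-only control cultures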; settings: S. cerevisiae sgs1 mutant, active compounds read high
# Summary of the method: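 Strain with an altered DNA repair or cell cycle pathway exposed to compound. Growth then measured. Value = inhibition versus vehicle control.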
# [15] = NCI Yeast Anticancer Drug Screen. Data for the mlh1 rad18 strain (AID 175); settings: S. cerevisiae mlh1 rad18 strain growth inhibition, active compounds read high
# Summary of the method: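 A repair-deficient yeast strain is exposed to test compound, and growth is scored relative to vehicle-treated controls.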
# [16] = NCI Yeast Anticancer Drug Screen. Data for the rad18 strain (AID 177); settings: S. cerevisiae rad18 mutant growth inhibition, active compounds read high
# Summary of the method: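 DNA-repair-defective yeast; compound treatment; growth inhibition scored against vehicle.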
# [17] = at 5.0 µM (retest, dose inferred, filed as 0.5)
# [18] = at 50.0 µM (retest, dose inferred, filed as 5.0)
smiles,measurement,setting,value
COc1ccc(N2CN(C)CSC2=S)cc1,growth inhibition,[1]; at 1.2 µM,-27%
same,growth inhibition,[1]; at 3.7 µM,-11%
same,growth inhibition,[1]; at 11.0 µM,-1%
same,growth inhibition,[1]; at 33.0 µM,43%
same,growth inhibition,[1]; at 100.0 µM,72% (active)
same,growth inhibition,[2]; at 1.2 µM,-18%
same,growth inhibition,[2]; at 3.7 µM,-14%
same,growth inhibition,[2]; at 11.0 µM,-22%
same,growth inhibition,[2]; at 33.0 µM,-1%
same,growth inhibition,[2]; at 100.0 µM,58%
same,growth inhibition,[3]; at 1.2 µM,-36%
same,growth inhibition,[3]; at 3.7 µM,10%
same,growth inhibition,[3]; at 11.0 µM,58%
same,growth inhibition,[3]; at 33.0 µM,81% (active)
same,growth inhibition,[3]; at 100.0 µM,90% (active)
same,growth inhibition,[4]; at 1.2 µM,-51%
same,growth inhibition,[4]; at 3.7 µM,-48%
same,growth inhibition,[4]; at 11.0 µM,-36%
same,growth inhibition,[4]; at 33.0 µM,-11%
same,growth inhibition,[4]; at 100.0 µM,61%
same,growth inhibition,[5]; at 1.2 µM,-20%
same,growth inhibition,[5]; at 3.7 µM,3%
same,growth inhibition,[5]; [17],61%
same,growth inhibition,[5]; at 11.0 µM,25%
same,growth inhibition,[5]; at 33.0 µM,63%
same,growth inhibition,[5]; [18],95% (active)
same,growth inhibition,[5]; at 50.0 µM,10.6%
same,growth inhibition,[5]; at 100.0 µM,83% (active)
same,growth inhibition,[6]; at 1.2 µM,-17%
same,growth inhibition,[6]; at 3.7 µM,-29%
same,growth inhibition,[6]; [17],73% (active)
same,growth inhibition,[6]; at 11.0 µM,-22%
same,growth inhibition,[6]; at 33.0 µM,-2%
same,growth inhibition,[6]; [18],96% (active)
same,growth inhibition,[6]; at 50.0 µM,8.85%
same,growth inhibition,[6]; at 100.0 µM,75% (active)
same,growth inhibition,[7]; at 1.2 µM,-24%
same,growth inhibition,[7]; at 3.7 µM,-22%
same,growth inhibition,[7]; at 11.0 µM,-21%
same,growth inhibition,[7]; at 33.0 µM,-11%
same,growth inhibition,[7]; at 100.0 µM,40%
same,growth inhibition,[8]; [17],-20%
same,growth inhibition,[8]; [18],59%
same,growth inhibition,[9]; at 1.2 µM,-23%
same,growth inhibition,[9]; at 3.7 µM,-23%
same,growth inhibition,[9]; at 11.0 µM,-39%
same,growth inhibition,[9]; at 33.0 µM,-9%
same,growth inhibition,[9]; at 100.0 µM,24%
same,growth inhibition,[10]; [17],22%
same,growth inhibition,[10]; [18],59%
same,growth inhibition,[11]; at 1.2 µM,-12%
same,growth inhibition,[11]; at 3.7 µM,-11%
same,growth inhibition,[11]; [17],35%
same,growth inhibition,[11]; at 11.0 µM,-12%
same,growth inhibition,[11]; at 33.0 µM,32%
same,growth inhibition,[11]; [18],83% (active)
same,growth inhibition,[11]; at 100.0 µM,73% (active)
same,growth inhibition,[12]; at 1.2 µM,-25%
same,growth inhibition,[12]; at 3.7 µM,-15%
same,growth inhibition,[12]; at 11.0 µM,-22%
same,growth inhibition,[12]; at 33.0 µM,-7%
same,growth inhibition,[12]; at 100.0 µM,58%
same,growth inhibition,[13]; at 1.2 µM,-53%
same,growth inhibition,[13]; at 3.7 µM,-52%
same,growth inhibition,[13]; at 11.0 µM,-48%
same,growth inhibition,[13]; at 33.0 µM,-3%
same,growth inhibition,[13]; at 100.0 µM,57%
same,growth inhibition,[14]; at 1.2 µM,-43%
same,growth inhibition,[14]; at 3.7 µM,-41%
same,growth inhibition,[14]; at 11.0 µM,-39%
same,growth inhibition,[14]; at 33.0 µM,7%
same,growth inhibition,[14]; at 100.0 µM,71% (active)
same,growth inhibition,[15]; [17],51%
same,growth inhibition,[15]; [18],97% (active)
same,growth inhibition,[15]; at 50.0 µM,56.4%
same,growth inhibition,[16]; at 1.2 µM,-67%
same,growth inhibition,[16]; at 3.7 µM,-64%
same,growth inhibition,[16]; at 11.0 µM,-53%
same,growth inhibition,[16]; at 33.0 µM,-41%
same,growth inhibition,[16]; at 100.0 µM,52%
CCN(CC)CCNC(=O)c1nn(-c2ccc(Cl)cc2)c2c1CCc1cc(OC)ccc1-2,growth inhibition,[1]; at 1.2 µM,-16%
same,growth inhibition,[1]; at 3.7 µM,13%
same,growth inhibition,[1]; at 11.0 µM,26%
same,growth inhibition,[1]; at 33.0 µM,40%
same,growth inhibition,[1]; at 100.0 µM,94% (active)
same,growth inhibition,[2]; at 1.2 µM,10%
same,growth inhibition,[2]; at 3.7 µM,22%
same,growth inhibition,[2]; at 11.0 µM,25%
same,growth inhibition,[2]; at 33.0 µM,24%
same,growth inhibition,[2]; at 100.0 µM,58%
same,growth inhibition,[3]; at 1.2 µM,18%
same,growth inhibition,[3]; at 3.7 µM,32%
same,growth inhibition,[3]; at 11.0 µM,43%
same,growth inhibition,[3]; at 33.0 µM,44%
same,growth inhibition,[3]; at 100.0 µM,56%
same,growth inhibition,[4]; at 1.2 µM,12%
same,growth inhibition,[4]; at 3.7 µM,10%
same,growth inhibition,[4]; at 11.0 µM,8%
same,growth inhibition,[4]; at 33.0 µM,12%
same,growth inhibition,[4]; at 100.0 µM,81% (active)
same,growth inhibition,[5]; at 1.2 µM,6%
same,growth inhibition,[5]; at 3.7 µM,5%
same,growth inhibition,[5]; [17],1%
same,growth inhibition,[5]; at 11.0 µM,17%
same,growth inhibition,[5]; at 33.0 µM,59%
same,growth inhibition,[5]; [18],80% (active)
same,growth inhibition,[5]; at 50.0 µM,59.2%
same,growth inhibition,[5]; at 100.0 µM,95% (active)
same,growth inhibition,[6]; at 1.2 µM,-10%
same,growth inhibition,[6]; at 3.7 µM,-2%
same,growth inhibition,[6]; [17],-16%
same,growth inhibition,[6]; at 11.0 µM,4%
same,growth inhibition,[6]; at 33.0 µM,0%
same,growth inhibition,[6]; [18],54%
same,growth inhibition,[6]; at 50.0 µM,66.4%
same,growth inhibition,[6]; at 100.0 µM,73% (active)
same,growth inhibition,[8]; [17],15%
same,growth inhibition,[8]; [18],80% (active)
same,growth inhibition,[8]; at 50.0 µM,67.5%
same,growth inhibition,[9]; at 1.2 µM,-12%
same,growth inhibition,[9]; at 3.7 µM,11%
same,growth inhibition,[9]; at 11.0 µM,6%
same,growth inhibition,[9]; at 33.0 µM,5%
same,growth inhibition,[9]; at 100.0 µM,80% (active)
same,growth inhibition,[10]; [17],2%
same,growth inhibition,[10]; [18],39%
same,growth inhibition,[10]; at 50.0 µM,28.8%
same,growth inhibition,[11]; at 1.2 µM,9%
same,growth inhibition,[11]; at 3.7 µM,9%
same,growth inhibition,[11]; [17],8%
same,growth inhibition,[11]; at 11.0 µM,10%
same,growth inhibition,[11]; at 33.0 µM,13%
same,growth inhibition,[11]; [18],77% (active)
same,growth inhibition,[11]; at 50.0 µM,58.7%
same,growth inhibition,[11]; at 100.0 µM,83% (active)
same,growth inhibition,[12]; at 1.2 µM,-11%
same,growth inhibition,[12]; at 3.7 µM,-1%
same,growth inhibition,[12]; at 11.0 µM,-8%
same,growth inhibition,[12]; at 33.0 µM,8%
same,growth inhibition,[12]; at 100.0 µM,96% (active)
same,growth inhibition,[13]; at 1.2 µM,13%
same,growth inhibition,[13]; at 3.7 µM,17%
same,growth inhibition,[13]; at 11.0 µM,10%
same,growth inhibition,[13]; at 33.0 µM,0%
same,growth inhibition,[13]; at 100.0 µM,87% (active)
same,growth inhibition,[14]; at 1.2 µM,3%
same,growth inhibition,[14]; at 3.7 µM,2%
same,growth inhibition,[14]; at 11.0 µM,8%
same,growth inhibition,[14]; at 33.0 µM,14%
same,growth inhibition,[14]; at 100.0 µM,90% (active)
same,growth inhibition,[15]; [17],-1%
same,growth inhibition,[15]; [18],81% (active)
same,growth inhibition,[16]; at 1.2 µM,-4%
same,growth inhibition,[16]; at 3.7 µM,4%
same,growth inhibition,[16]; at 11.0 µM,1%
same,growth inhibition,[16]; at 33.0 µM,18%
same,growth inhibition,[16]; at 100.0 µM,95% (active)
